Hit rate of the full screen: of about 96,000 compounds, about 20,000 (21%) were called active. These entries were drawn from the full list. A number with no mark means an inactive call.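 The calls were made as follows: active = CYP2C19 inhibition above a set limit at 5 µM in the primary screen (cut at about 50% in these data); inactive = the rest.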

The target in this assay is Cytochrome P450 2C19 (Homo sapiens) (UniProt P33261). As to the kind of experiment: blockers of cytochrome P450 2C19 activity – biochemical, luminescence, ADME assay, primary screen (AID 778).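 Also: plate controls were negative control wells for no effect and 2.5 mM tranylcypromine positive control for full effect.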 As to conditions: CYP2C19 Supersomes, luciferin-H EGE luminescence, 30 min; at 5 µM; hits give high values.
Cytochrome P450 2C19 (Homo sapiens), sequence (P33261 whole entry, looked up): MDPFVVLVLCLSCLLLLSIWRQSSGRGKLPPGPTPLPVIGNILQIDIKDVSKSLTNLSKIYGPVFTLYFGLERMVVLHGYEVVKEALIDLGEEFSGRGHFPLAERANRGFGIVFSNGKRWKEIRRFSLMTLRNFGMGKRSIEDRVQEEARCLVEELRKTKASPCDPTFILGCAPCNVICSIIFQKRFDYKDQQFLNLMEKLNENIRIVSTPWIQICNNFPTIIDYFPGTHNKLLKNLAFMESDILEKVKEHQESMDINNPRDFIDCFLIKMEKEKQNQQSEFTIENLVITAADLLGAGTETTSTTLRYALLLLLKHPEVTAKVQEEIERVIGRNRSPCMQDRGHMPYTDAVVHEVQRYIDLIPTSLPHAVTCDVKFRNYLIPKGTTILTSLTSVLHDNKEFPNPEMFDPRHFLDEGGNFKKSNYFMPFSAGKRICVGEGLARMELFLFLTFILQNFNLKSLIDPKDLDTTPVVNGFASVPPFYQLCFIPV
By inhibition is commonly meant the relative decrease from the control value, in per cent. On to `CCOc1ccc(S(=O)(=O)NCC2CCCO2)cc1` (stereo not given), for which the inhibition was 86.4% (active). With `CCOC(=O)Cn1c(=O)oc2cc(S(=O)(=O)NCC3CCCO3)ccc21` (stereo not given), the inhibition was -10.4%. The same measure for `CCC(=O)Nc1ccc(S(=O)(=O)NCC2CCCO2)cc1` (stereo not given): 45%.

On to `Cc1cc(Cl)c(S(=O)(=O)NCC2CCCO2)cc1OCC(N)=O` (stereo not given), for which the inhibition was 1%. Take `O=S(=O)(NCC1CCCO1)c1ccc2ccccc2c1` (stereo not given): the inhibition was 92% (active).

Consider `Cc1ccc(C(=O)O)cc1S(=O)(=O)NCC1CCCO1` (stereo not given), for which the inhibition was -0.9%. The same measure for `Cc1cc(Cl)c(S(=O)(=O)NCCC(=O)O)cc1OCC(N)=O`: -20%; for `Cc1ccc(-n2ccc(=O)c(C(=O)O)n2)cc1`: -4%; for `COc1ccc(OCC(=O)NN2Cc3ccccc3C2=N)cc1`: 15.4%. The same measure for `O=C(/C=C/c1ccccc1)N/C(=C/c1ccccc1)C(=O)Nc1ccccc1O`: 17.4%. In the case of `CCCCCN(C(=O)NC(=O)Nc1ccccc1C)S(C)(=O)=O` it was 19.5%. In the case of `O=C1N(Cc2ccc3c(c2)OCO3)c2ccccc2C1(O)c1c[nH]c2ccccc12` (stereo not given), the inhibition was 87.9% (active). In the case of `CNC(=O)C1CC(=O)N(Cc2ccc3c(c2)OCO3)C(=Nc2ccc(F)cc2)S1` (stereo not given) it was 21.9%.

`Cc1nc2c(C(=O)NCc3ccc4c(c3)OCO4)c[nH]n2c(=O)c1Cc1ccccc1F`: the inhibition is 3.2%.

`Cc1cc(-n2nc(C)cc2C)n2ncc(-c3ccccc3)c2n1`: the inhibition was 35%. In the case of `COc1ccc(OCC(=O)OCCN(C)C)cc1`, the inhibition is 1.2%.

For `Cc1ccc(/C=N/NC(=O)C(NC(=O)c2ccccc2)c2n[nH]c(=O)c3ccccc23)cc1` (stereo not given), the inhibition is 13.3%.

Take `O=C(O)CSCC(=O)Nc1cccc(C(F)(F)F)c1`: the inhibition was -13.8%. In the case of `O=C(CN1CCN(C(=O)c2ccco2)CC1)Nc1ccc(Cl)c(C(F)(F)F)c1` it was 42.2%; in that of `O=C(CN1CCN(c2ccc(F)cc2)CC1)Nc1cccc(C(F)(F)F)c1`, 83.2% (active). Take `Cc1ccccc1CSCCNC(=O)c1ccc(N(C)S(=O)(=O)c2ccccc2)cc1`: the inhibition was 48.7%. In the case of `CCc1cc(C(c2ccccc2OC)N2CCOCC2)c(NC(=O)c2ccccc2)s1` (stereo not given) it was 18.9%. In the case of `OCc1n[nH]c(CO)n1` it was 1.2%.

Take `COc1cccc(-c2cc(C(=O)N/N=C/c3ccc(OC)c(COC(C)=O)c3)c3ccccc3n2)c1`: the inhibition was 49.3%. Consider `COc1cccc(OCc2cc(/C=N/NC(=O)c3nc(Cl)c(Cl)c(N)c3Cl)ccc2OC)c1`, for which the inhibition was 55.4% (active). In the case of `COc1ccc(/C=N\NC(=O)c2sc(N)nc2C)cc1OC` it was 1.8%.

`CCN1CCC(=NNC(=O)c2ccc(C)c([N+](=O)[O-])c2)CC1`: the inhibition was 1.5%. The same measure for `Cc1cc([N+](=O)[O-])ccc1NCc1cccc([N+](=O)[O-])c1`: -3.5%; for `CCN(CC)CCCNC(=O)CCc1ccccc1`: 7.3%. In the case of `CCn1ncc(Br)c1C(=O)Nc1cc(C)ccc1F` it was 24%; in that of `COc1ccc([N+](=O)[O-])cc1NC(=O)CCc1ccccc1`, 63.7% (active). In the case of `COc1ccc(OC)c(NC(=O)CC(Cc2ccccc2OC)C(=O)O)c1` (stereo not given) it was 1.6%; in that of `Cc1ccc(F)c(NC(=O)CCc2ccccc2)c1`, 65.2% (active); in that of `CCC(C)(C)c1ccc(Oc2ccc(NC(=O)COC(=O)C3=COCCO3)cc2)cc1`, 49.9%. For `Cc1ccc(C(=O)N/C(=C/c2ccco2)C(=O)NCCc2c[nH]c3ccccc23)cc1C`, the inhibition is 39.8%. In the case of `CCOC(=O)N1CCN(C(=O)C2CCN(c3ncnc4c3sc3cccc(F)c34)CC2)CC1` it was 24.8%. For the compound `CC1=C2C(=O)OC(c3ccoc3)C2(C)CCC1` (stereo not given), the inhibition is 78.1% (active). The same measure for `CC(C)C(=O)N1c2ccccc2NC2=C(C(=O)CCC2)C1c1ccc(N(C)C)cc1` (stereo not given): 8.1%. The same measure for `COC(=O)C(C)C1Sc2ccccc2NC1=O` (stereo not given): 44.9%. In the case of `O=C(COc1ccc(S(=O)(=O)NCCc2ccccc2)cc1)N1CCCC1` it was 81.4% (active); in that of `Cn1c(=O)c(=O)n(C)c2cc(S(=O)(=O)NCCc3ccccc3)ccc21`, 6.1%.

Take `COC(=O)[C@H](Cc1ccccc1)NC(=O)Nc1ccc(S(N)(=O)=O)cc1`: the inhibition was -4.1%. The same measure for `O=C(COc1ccc(Cl)cc1)N1CCN(S(=O)(=O)c2ccc(Cl)cc2)CC1`: -21%.

In the case of `O=C(COc1ccc(/C=N/NS(=O)(=O)c2ccccc2)cc1)NCCc1ccccc1`, the inhibition is -0.6%. In the case of `CC(=O)Nc1ccc(S(=O)(=O)NCCc2ccccc2)cc1` it was 90.7% (active); in that of `Cc1ccc2nc(-c3ccccc3)cc(C(=O)O)c2c1`, -3.4%; in that of `COc1ccc(Cl)cc1C(=O)NCc1cn(C)nc1C`, 10.4%.

Turning to `CCC(=O)NC(NCC1CCCO1)C(Cl)(Cl)Cl` (stereo not given), the inhibition is 8.6%. Consider `O=C(NC1CCCC1)c1ccc(Br)s1`, for which the inhibition is 71.3% (active). The same measure for `C=C(C)COc1ccc(-c2n[nH]c(C)c2-c2ccccc2OC)c(O)c1`: 43.5%; for `Cc1nn(Cc2ccccc2Cl)c(C)c1NC(=O)Cn1nc([N+](=O)[O-])c(Cl)c1C`: 0.1%; for `CCOC(=O)N1CCC(NC(=O)CCc2cn(C)c3ccccc23)CC1`: 15.5%.

Turning to `N#Cc1c(N)nc2c3c(sc(=N)c2c1N)NC(=O)CC3c1ccccc1Cl` (stereo not given), the inhibition is -0.8%. For the compound `O=C(Cn1cc(C(=O)c2cccs2)c2ccccc21)NCc1cccs1`, the inhibition is 91.3% (active). The same measure for `CCCC(=O)Nc1ccc(Cl)c(NC(=O)c2ccc(Br)o2)c1`: 12.5%. In the case of `N#CC(C(N)=O)=C1CCC2(CC1)OCCCCO2` it was 24.1%. The same measure for `CCN1C(=O)/C(=C\N2CCOCC2)SC1=S`: 10.7%; for `Cc1[nH]n(-c2ccc([N+](=O)[O-])cc2)c(=O)c1C=NCCN1CCN(C(=O)c2ccccc2F)CC1`: 9.2%; for `COc1cc2[nH]c(=S)n(Cc3ccc(C)o3)c(=O)c2cc1OC`: -7.9%. On to `C=CCn1c(C2CC(=O)N(c3ccc(C)cc3)C2)nc2ccccc21` (stereo not given), for which the inhibition is 76.7% (active). With `Cc1ccc(OCC(=O)Nc2ccc(-c3nc4ncccc4o3)cc2)cc1`, the inhibition is 3.2%.

Turning to `CC1CCC2(CC1)NC(=O)N(CC(=O)c1cccn1C)C2=O` (stereo not given), the inhibition was 9.9%.

Consider `CC(=O)OC(C(=O)NC1CCCCC1)c1ccccc1` (stereo not given), for which the inhibition was 20.2%.

As to `CC(=O)Nc1ccc(N2C(=O)CCC2=O)cc1C`, the inhibition is 9.8%. In the case of `C=CCn1c(Cn2nnc3ccccc32)nnc1SCC(=O)N/N=C/c1cc(Br)cc(OC)c1O` it was 22.7%; in that of `O=C(Nc1ccc(Cl)cn1)c1cnn2cccnc12`, 0.1%. In the case of `CCC1=[N+]([O-])C(C)(/C(C)=N\O)N(O)C1(C)C` (stereo not given) it was 23.5%. In the case of `CC(C)c1ccc(NS(=O)(=O)c2cn(C)c(=O)n(C)c2=O)cc1` it was 34%; in that of `Cn1c(SCC(=O)Nc2cccc(NC(=O)c3cccs3)c2)nnc1-c1ccncc1`, 54% (active). Take `CC(Sc1nncs1)C(=O)NCc1ccc2c(c1)OCO2` (stereo not given): the inhibition was 75.7% (active). Turning to `COc1cccc(N2CCN(C(=O)Nc3ccc4c(c3)NC(=O)CO4)CC2)c1`, the inhibition was -6.5%. The same measure for `CC1CCc2c(c3ccccc3[nH]c2=O)O1` (stereo not given): 25.5%; for `O=C(NCN1CCN(CCO)CC1)c1cnccn1`: -8.6%. The same measure for `O=C(CN1CCOCC1)Nc1ccc(NC(=O)CN2CCOCC2)c(Cl)c1`: -2.2%. Consider `CC(=O)Oc1ccc(C(C)=O)c2c1OCCO2`, for which the inhibition is 12.1%. Turning to `O=C(O)C1CC=CCC1C(=O)NCCc1ccccc1` (stereo not given), the inhibition was -8.8%. The same measure for `COCCCn1c(SCc2cccc(OC)c2)nc2cc(OC)c(OC)cc2c1=N`: 53.4% (active); for `CN1CCN(S(=O)(=O)c2ccc3[nH]cc(C(=O)O)c(=O)c3c2)CC1`: 3.6%; for `Cn1sc(NC(=O)c2ccccc2)nc1=O`: 0.2%. In the case of `CCn1c(Cc2cccs2)nnc1SCC(=O)c1ccc(C)cc1` it was 94.1% (active); in that of `Cc1ccc(-c2noc(CC(c3ccccc3)c3ccccc3)n2)cc1`, 19.9%; in that of `Cc1cc(C)nc(SCc2ccccc2C#N)n1`, 50.2% (active).

As for `Cc1ccc(-c2ccnc3nc(Sc4ncc(C(F)(F)F)cc4Cl)nn23)cc1`, the inhibition is 0%. The same measure for `Cc1noc(C)c1CSc1nc2cc(S(=O)(=O)N3CCOCC3)ccc2o1`: 63.9% (active); for `O=C(NC1CCC(O)CC1)c1ccc(S(=O)(=O)NCc2ccco2)cc1` (stereo not given): -9%; for `CCC(=O)N1c2ccc(S(=O)(=O)CCC(=O)N3CCN(c4ccccc4)CC3)cc2CC1C` (stereo not given): 26.2%. In the case of `CN(C)/C=C1\C=C(c2ccccc2)OC1=O` it was -5.7%; in that of `CC1CC(C)CN(CC(=O)N2c3ccccc3CCc3ccccc32)C1` (stereo not given), 24.7%; in that of `Cc1nc(NNC(=O)c2ccccc2)cc(-c2ccccc2)n1`, -0.2%. For the compound `O=C1c2ccccc2C(O)N1Cc1ccccc1` (stereo not given), the inhibition is 60.9% (active). The same measure for `O=C(NC1CCCCC1)c1ccc2c(=O)n(CC3CCCO3)c(=O)[nH]c2c1` (stereo not given): 0.4%.

Consider `COC(=O)Cc1cc(=O)n(-c2nc3ccccc3s2)[nH]1`, for which the inhibition is 13.8%. The same measure for `CSCc1cc(N(C)C)nc(SCc2ccc(Cl)cc2Cl)n1`: 40.2%; for `Fc1ccc2nc(Nc3nc4c(s3)CCCC4)sc2c1`: -8.1%.

Turning to `CCOCCCN1C(=O)CN(C2CCCCC2)C(=O)C1c1ccc(OCC)c(OC)c1` (stereo not given), the inhibition is 0.6%. The same measure for `Fc1ccccc1CCNc1nnnn1-c1ccccc1`: 73.1% (active). As for `C=CCNc1ncnc2ccc(Br)cc12`, the inhibition was 20.7%. As to `O=C(NCc1ccco1)c1cc(-c2cccnc2)nc2ccc(Cl)cc12`, the inhibition was 0.7%. The same measure for `COc1ccc(-n2nnnc2SCc2nc(N)nc(N3CCOCC3)n2)cc1`: 22.5%. In the case of `CN(C)CCCNC(=O)c1ccc2[nH]c3ccccc3c2c1` it was 10.5%; in that of `COc1ccccc1NC(=O)CSc1nc2sc(C)c(C)c2c(=O)n1Cc1ccco1`, 92.9% (active). In the case of `Cc1ccc(S(=O)(=O)NCc2cn3ccsc3n2)c(C)c1` it was 11.3%. For `Cc1cc(NC(=O)COC(=O)c2ccc(F)c(S(=O)(=O)N3CCOCC3)c2)no1`, the inhibition was 8.2%.

On to `Cc1nn(CC(=O)Nc2ccc3c(c2)nc(CN2CCCCC2)n3C)c(=O)c2ccccc12`, for which the inhibition is 10.5%. Take `CC1CCN(c2nc3c(c(=O)[nH]c(=O)n3C)n2CCCc2ccccc2)CC1`: the inhibition was 18.4%.

The record behind these values is PubChem BioAssay AID778 (Sanford-Burnham Center for Chemical Genomics, 2007).
